In the supplement of paper PMC6897291:

Tested on: RIVA
Test: growth inhibition by drug plus 177Lu-lilotomab satetraxetan (1 - RLU/untreated control) (fraction); higher = stronger inhibition
Conditions: 177Lu-lilotomab satetraxetan 0.5 ug/ml
Procedure: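 RIVA (RI-1) ABC-DLBCL cells were pretreated or not for 18 h with 0.5 ug/ml 177Lu-lilotomab satetraxetan (600 MBq/mg), washed and seeded (3000 cells/well) on 384-well plates pre-printed with the Selleck Cambridge Cancer Compound library. Viability was read by RealTime-Glo luminescence on days 3-6 after seeding. Effect = 1 - RLU/mean RLU of the 48 untreated no-drug control wells per plate; Bliss score = (M-E)/(1-Fa).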

| Structure (SMILES) | growth inhibition by drug plus 177Lu-lilotomab satetraxetan (10 nM, time (day): 3) | growth inhibition by drug plus 177Lu-lilotomab satetraxetan (10 nM, time (day): 4) | growth inhibition by drug plus 177Lu-lilotomab satetraxetan (10 nM, time (day): 5) | growth inhibition by drug plus 177Lu-lilotomab satetraxetan (10 nM, time (day): 6) | growth inhibition by drug plus 177Lu-lilotomab satetraxetan (100 nM, time (day): 3) | growth inhibition by drug plus 177Lu-lilotomab satetraxetan (100 nM, time (day): 4) | growth inhibition by drug plus 177Lu-lilotomab satetraxetan (100 nM, time (day): 5) | growth inhibition by drug plus 177Lu-lilotomab satetraxetan (100 nM, time (day): 6) |
| --- | --- | --- | --- | --- | --- | --- | --- | --- |
| O=C(Oc1ccc([N+](=O)[O-])cc1)N1CCC(C(O)(c2ccc3c(c2)OCO3)c2ccc3c(c2)OCO3)CC1 | 0.375 | 0.498 | 0.518 | 0.517 | 0.429 | 0.517 | 0.523 | 0.501 |
| CC(=O)Nc1ccc(OC[C@](C)(O)C(=O)Nc2ccc([N+](=O)[O-])c(C(F)(F)F)c2)cc1 [Andarine (GTX-007)] | 0.585 | 0.603 | 0.615 | 0.608 | 0.404 | 0.5 | 0.511 | 0.533 |
| Cc1ccccc1-n1c(Cn2cnc3c(N)ncnc32)nc2cccc(C)c2c1=O | 0.471 | 0.529 | 0.546 | 0.556 | 0.375 | 0.45 | 0.472 | 0.479 |
| CC[C@@H](C(=O)[C@@H](C)[C@@H](O)[C@H](C)[C@@H]1O[C@@H]([C@@H](CC)C(=O)O)CC[C@@H]1C)[C@H]1O[C@]2(C=C[C@@H](O)[C@]3(CC[C@@](C)([C@H]4CC[C@](O)(CC)[C@H](C)O4)O3)O2)[C@H](C)C[C@@H]1C [Salinomycin (Procoxacin)] | 0.491 | 0.572 | 0.591 | 0.6 | 0.481 | 0.518 | 0.517 | 0.502 |
| N[C@@H](Cc1ccc(N(CCCl)CCCl)cc1)C(=O)O [Melphalan] | 0.357 | 0.502 | 0.516 | 0.527 | 0.365 | 0.48 | 0.492 | 0.494 |
